In PubChem BioAssay AID686978 (National Center for Advancing Translational Sciences (NCATS), 2013):
In all, about 420,000 compounds went through this assay and about 64,000 (15%) were called active. Roughly 27% stayed inconclusive and do not appear here. Not all results are given here. A number with no mark means an inactive call. The call rests on the fitted dose curve; in most records, active means well fitted inhibition curve with a large enough effect; inconclusive means small, poorly fitted or top-dose-only effect; inactive means flat fitted curve, though single readings scatter.

assay: qHTS for Inhibitors of human tyrosyl-DNA phosphodiesterase 1 (TDP1): qHTS in cells in absence of CPT; conditions: DT40 Tdp1-/- hTDP1 cells, no CPT, ATP luminescence, 48 h; activity change, negative = growth inhibition: at 46.2 µM (top of the series); further: nearly all actives have a fitted effect of over 55% in size
Summary of the method: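 Compound effects on proliferation are scored in DT40 Tdp1-/-;hTDP1 cells in the absence of CPT. ATP levels (CellTiter-Glo luminescence) are recorded after a ≥48 hr, 37 °C incubation.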
On the % scale 0 is the no-effect control and ±100 the full control effect; potency means the concentration at half of the fitted maximal effect.

| SMILES | activity change, negative = growth inhibition | Potency |
| --- | --- | --- |
| CCOCc1nnc(NC(=O)CCS(=O)(=O)Cc2ccccc2)s1 |  | 18.4 µM (active) |
| O=C1c2cccc3c([N+](=O)[O-])ccc(c23)C(=O)N1CC1CCCO1 (stereo unspecified) |  | 5.8 µM (active) |
| Cn1c(=O)c(C(=O)O)nn(-c2ccccc2)c1=O |  | 16.4 µM (active) |
| OC(c1ccccc1)(c1ccccc1)C1CCN(CCCOc2ccccc2)CC1 |  | 16.4 µM (active) |
| C/C=C(\C)C(=O)O[C@H]1CC(C)=C2C(=O)C=C(C)C2[C@@H]2OC(=O)[C@@](C)(OC(=O)C=C(C)C)C21 (stereo partly specified) | 5.36% [at 9.04 µM] |  |
| CCOC(=O)N1CCC(N2Cc3cccc(C(=O)Nc4ccc(S(=O)(=O)N(CC)CC)cc4)c3C2=O)CC1 | 2.22% |  |
| CCOC(=O)CCc1c(C)c2ccc(OCc3nn[nH]n3)c(C)c2oc1=O | 18.3% |  |
| COCc1cc(=O)n2[nH]c(C)c(-c3ccccc3)c2n1 | -22% |  |
| COc1ccc(C(=O)Nc2ccc(CN3CCOCC3)cc2)cc1 | -13.6% |  |
| CC1(C)CC2CC(C)(CN2c2ncnc3ccc(Br)cc23)C1 (stereo unspecified) |  | 3.26 µM (active) |
| O=C(CN1CCCSc2ccccc21)N1CCN(S(=O)(=O)c2cccc(F)c2)CC1 |  | 7.31 µM (active) |
| CC1CCN(C(NC(=O)c2ccco2)C(=O)c2ccccc2)CC1 (stereo unspecified) | -16.8% |  |
| CCCCCC(=O)Nc1ccc(C(=O)N/N=C/c2ccc([N+](=O)[O-])cc2)cc1 | -26.6% |  |
| COc1ccc2nc(N3C(=O)C(O)=C(C(=O)c4ccco4)C3c3ccco3)sc2c1 (stereo unspecified) | -10.9% |  |
| COCCCNC(=O)CNC(=O)c1nn(-c2ccc(OC)cc2)c(=O)c2ccccc12 | 2.56% |  |
| Nc1ccc(C(=O)OCC(=O)NC2CCS(=O)(=O)C2)cc1[N+](=O)[O-] (stereo unspecified) | 33.8% |  |
| COC(=O)c1cc2occc2n1Cc1nc(-c2ccccc2C)oc1C | -19.5% |  |
| CC(=O)c1cccc(NC(=O)N2CCCC2C(=O)NCCc2ccccc2)c1 (stereo unspecified) | 0.243% |  |
| O=C(CSC1CC(=O)N(CCc2ccccc2)C1=O)Nc1ccc(Cl)cc1 (stereo unspecified) | -19.9% |  |

| SMILES | activity change, negative = growth inhibition | Potency |
| --- | --- | --- |
| Cc1cc(-c2ccc(C)c(S(=O)(=O)N3c4ccccc4CC3C)c2)on1 (stereo unspecified) |  | 23.1 µM (active) |
| C#Cc1cc(N2CCN(C(=O)c3ccoc3)CC2)n2nc(-c3cccc(Cl)c3)cc2n1 |  | 5.8 µM (active) |
| O=C(O)CN1CCN(C(c2ccccc2)c2ccccc2)CC1 | -3.58% |  |
| CN(C)c1ccc(/C=N\S(=O)(=O)c2ccccc2)cc1 | -3.66% |  |
| Cc1cc(C)n2nc(SCC(N)=O)nc2n1 | -3.37% |  |
| O=C(NCc1cccs1)c1ccc(Br)o1 | 11.6% |  |
| CC1(c2cccc(N)c2)OCCO1 | 1.06% |  |
| O=C(Cc1ccc(Cl)c(Cl)c1)Nc1ccc(SC(F)F)cc1 | -118% |  |
| Cc1cc(C)cc(NC(=O)CCCc2nc(-c3ccccc3Cl)no2)c1 | -11.2% |  |
| COc1ccc(NC(=O)C(c2ccncc2)n2c(=O)c(-c3cc4ccccc4[nH]3)nc3ccccc32)cc1 (stereo unspecified) |  | 18.4 µM (active) |
| O=C(NCCCc1ccccc1)C(=O)c1c[nH]c2ccccc12 | -16.1% |  |
| COc1ccc(NC(=O)c2cccc3c2C(=O)N(CC2CCCO2)C3)cc1OC (stereo unspecified) |  | 23.1 µM (active) |
| O=C(Nc1cccc(OCC(=O)N2CCOCC2)c1)C1CCCCC1 | -2.37% |  |
| Cc1ccc(C2=C/C(=C\c3cccnc3)C(=O)O2)cc1 | 1.52% |  |
| Cc1ccnc2nc(C(=O)Nc3nnc(-c4ccccc4)o3)nn12 | 4.64% |  |
| Cc1nc2nc(C)c(NS(=O)(=O)c3ccc(C(C)(C)C)cc3)c(=O)n2[nH]1 | -14.5% |  |
| CN(C)S(=O)(=O)c1cccc(C(=O)OCC(=O)N2CCCC2=O)c1 | 26.4% |  |
| CC1CC(C)(C)NC(=S)N1CCC(=O)N1CCN(Cc2ccccc2)CC1 (stereo unspecified) | -5.4% |  |
| Cc1ccc(NC(=O)c2ccccn2)cc1S(=O)(=O)N1CCOCC1 | -6.82% |  |

| SMILES | activity change, negative = growth inhibition | Potency |
| --- | --- | --- |
| CCN(CC)S(=O)(=O)c1ccc(NC(=O)c2cnc(C)cn2)cc1 | 3.23% |  |
| O=C(N/N=C/c1ccc(O)c2ccccc12)c1cccnc1 | -15.7% |  |
| CNS(=O)(=O)c1ccc2c(c1)[nH]c(=S)n2C | -31.1% |  |
| C=CC[C@@H](Cc1ccc(F)cc1)C(=O)OC[C@H]1CCCN1C(=O)[C@H](CC=C)CC(=O)N(CCO)Cc1ccccc1 |  | 18.4 µM (active) |
| COc1ccc(CCNC(=O)c2ccc(NC(=O)CC3SC(N4CCCCC4)=NC3=O)cc2)cc1OC (stereo unspecified) | -8.94% |  |
| Cc1cccc(CSc2nc3c(c(=O)n2C)SCC3)c1 |  | 14.6 µM (active) |
| Nc1nc(/C(=C/CC(=O)O)C(=O)N[C@@H]2C(=O)N3C(C(=O)O)=CCS[C@H]23)cs1 | 2.06% |  |
| Cn1c(CC(=O)Nc2ccc(F)cc2)nnc1SCC(=O)NC1CCCCC1 |  | inactive |
| COc1cccc(CCNC(=O)c2cccc(NC(=O)C3=C(C)OCCS3)c2)c1 | -62.7% |  |
| NCCCCCC(=O)N/N=C/c1ccc2nccnc2c1 | -22.9% |  |
| Cc1ccc(OCC(=O)Nc2ccccc2C(=O)NC2CC2)cc1C | -18.6% |  |
| NC(Cc1ccccc1)c1csc(Nc2cc(Oc3ccccc3)ncn2)n1 (stereo unspecified) |  | 16.4 µM (active) |
| CCOc1ccccc1N1C(=O)CC(Sc2nccc(C)n2)C1=O (stereo unspecified) |  | 20.6 µM (active) |
| CCCCOc1ccc(NC(=O)c2cc3c(n(-c4ccc(Cl)cc4)c2=O)CCCC3=O)cc1 | 16.6% |  |
| CCOC(=O)c1c(C)nn(-c2ncccc2NC(=O)CCC(=O)O)c1C | -16.1% |  |
| Cc1ccc(SCC(=O)c2sc(-c3ccccc3)nc2C)cc1 | -24.2% |  |
| Cc1sc2ccccc2c1CNC[C@H]1O[C@@H](n2ccc(=O)[nH]c2=O)[C@H](O)[C@@H]1O | 1.3% |  |
| N#CC(Cc1cc2ccccc2n1S(=O)(=O)c1ccccc1)OCc1ccccc1 (stereo unspecified) | -27.1% |  |
